Giardia killer = Small Molecules that selectively kill Giardia lamblia: qHTS | 340,000 tested, 0.15% active | Giardia lamblia trophozoite viability | activity change, % at 7.66 µM, hits read low | AID 540267, 2011; in the data active means activity change below about -80%; inconclusive means between about -30% and that limit;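 further: parasites exposed to compound for two days anaerobically before the ATP read; on the % scale 0 is the no-effect control and ±100 the full control effect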
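Viability, read as ATP luminescence: trophozoites at 100 cells/well, compound added, 48 hrs anaerobic at 37 deg C, then 15-30 min room-temperature development before reading.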
Apoferritin bind = qHTS Assay for Identification of Novel General Anesthetics; Ferritin light chain (Equus caballus), P02791; Potency, µM (doses to about 77.5 µM), for the others: at the top dose activity change, negative = displacement, hits mostly inhibitors; AID 485281, 2010; 350,000 tested, 0.074% active; apoferritin/1-aminoanthracene competitive binding, fluorescence; further: potency means the concentration at half of the fitted maximal effect; on the % scale 0 is the no-effect control and ±100 the full control effect; nearly all actives have a fitted effect of over 20% in size
Target sequence (P02791 2-175 limits assumed): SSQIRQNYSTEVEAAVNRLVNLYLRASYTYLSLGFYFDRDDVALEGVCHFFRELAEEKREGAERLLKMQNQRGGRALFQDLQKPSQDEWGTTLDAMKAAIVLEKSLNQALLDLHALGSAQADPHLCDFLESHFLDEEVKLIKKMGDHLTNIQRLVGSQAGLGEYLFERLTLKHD
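Concentration-response curves derived by four-parameter Hill fitting of normalized fluorescence, where compounds displaced 1-AMA from 10 uM horse apoferritin following a brief 10 min room-temperature incubation; propofol titration acted as positive control.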
Nrf2 activator = qHTS of Nrf2 Activators | Potency, µM (top dose mostly 46.1 µM), for inactives: at the highest dose activation, hits mostly activators | AREc32 ARE-luciferase reporter (MCF7-derived line), luminescence, 24 h | 410,000 tested, 0.31% active; further: potency means the concentration at half of the fitted maximal effect; % of control where 0% means no effect; nearly all actives have a fitted effect of over 65% in size
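Each well held 1000 AREc32 cells, which were incubated with compound for 24 hr at 37 deg C after overnight attachment, and ARE reporter activity was quantified by firefly luciferase luminescence.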
IDH1 R132H inh = qHTS for Inhibitors of mutant isocitrate dehydrogenase 1 (IDH1): qHTS | Isocitrate dehydrogenase [NADP] cytoplasmic (Homo sapiens), O75874 | IDH1-R132H enzyme, NADPH consumption, diaphorase/resazurin fluorescence | Potency, µM (titrated, usually from 76.6 µM), inactives show at the top dose activity change, negative = inhibition, most hits filed as inhibitors | 390,000 tested, 0.093% active | AID 602179, 2012; further: potency means the concentration at half of the fitted maximal effect; on the % scale 0 is the no-effect control and ±100 the full control effect; nearly all actives have a fitted effect of over 65% in size
Target sequence (O75874 whole entry R132H, stated change not applied): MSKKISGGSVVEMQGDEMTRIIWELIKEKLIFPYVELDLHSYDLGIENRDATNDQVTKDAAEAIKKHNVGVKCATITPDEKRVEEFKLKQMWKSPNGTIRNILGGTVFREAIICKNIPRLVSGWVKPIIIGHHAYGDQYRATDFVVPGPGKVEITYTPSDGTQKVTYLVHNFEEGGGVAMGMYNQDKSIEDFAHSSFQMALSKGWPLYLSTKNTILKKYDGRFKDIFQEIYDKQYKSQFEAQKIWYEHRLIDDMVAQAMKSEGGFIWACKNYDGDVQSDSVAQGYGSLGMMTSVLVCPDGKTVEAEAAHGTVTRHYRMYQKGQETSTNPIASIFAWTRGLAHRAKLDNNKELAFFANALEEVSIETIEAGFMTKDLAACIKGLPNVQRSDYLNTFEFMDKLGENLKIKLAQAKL
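IDH1-R132H (0.5 ug/mL dispensed) in pH 7.5 Tris buffer was preincubated 30 min with compound, then given a substrate mix of 0.016 mM NADPH and 2 mM alpha-KG for 80 min at room temperature; remaining NADPH was read by diaphorase/resazurin fluorescence.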
Nrf2 inh = Nrf2 qHTS screen for inhibitors; AID 504444, 2011; Potency, µM (titrated, usually from 46 µM), for the others: at the top dose activity change, negative = inhibition, actives largely listed as inhibitors; A549 ARE-Fluc reporter, luciferase luminescence, 18-24 h; 360,000 tested, 2.1% active; further: potency means the concentration at half of the fitted maximal effect; on the % scale 0 is the no-effect control and ±100 the full control effect; nearly all actives have a fitted effect of over 60% in size
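A549 ARE_Fluc cells (5000/well, 5% FBS OPTI-MEM) pre-incubated 2 h, then treated with compounds 18-24 h at 37C/5% CO2 in concentration-response. CellTiter-Fluor viability read first; BugLite luciferase luminescence after 15 min at room temperature gives Nrf2 activity.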
A549 tox-1 = Nrf2 qHTS screen for inhibitors: counterscreen for cytotoxicity; Potency, µM (doses to about 46 µM), for the others: top-dose activity change, negative = cytotoxicity, hits mostly inhibitors; 390,000 tested, 0.16% active; A549 ARE-Fluc cells, CellTiter-Fluor viability, 18-24 h; further: potency means the concentration at half of the fitted maximal effect; on the % scale 0 is the no-effect control and ±100 the full control effect
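A549 ARE-Fluc cells in 5% FBS OPTI-MEM, 5000 cells/well, rested 2 h then exposed to compounds in concentration-response for 18-24 h at 37 °C. Viability by CellTiter-Fluor fluorescence (Ex 405/Em 525) after 30 min; luciferase luminescence (BugLite, 15 min, RT) read afterwards.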
FLuc counter 3 = Nrf2 qHTS screen for inhibitors: Purified Fluc Biochemical Counterscreen for Hit Validation | shares compounds with Nrf2 inh | purified firefly luciferase, luminescence inhibition | Potency, µM (titrated, usually from 57.5 µM), without a hit: top-dose activity change, negative = inhibition, usual class: inhibitors | 1,400 tested, 4% active; further: potency means the concentration at half of the fitted maximal effect; on the % scale 0 is the no-effect control and ±100 the full control effect; nearly all actives have a fitted effect of over 65% in size
A549 tox-2 = Nrf2 qHTS screen for inhibitors: A549 ARE-Fluc Cytotoxicity Counterscreen for Hit Validation; shares compounds with Nrf2 inh; A549 ARE-Fluc cells, cytotoxicity counterscreen; Potency, µM (doses to about 46.1 µM), for the others: at the highest dose activity change, negative = cytotoxicity, usual class: inhibitors; 1,400 tested, 2% active; AID 720523, 2013;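 further: potency means the concentration at half of the fitted maximal effect; cells exposed to compounds for 18 to 24 hours; on the % scale 0 is the no-effect control and ±100 the full control effect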
ARE-Fluc inh = Nrf2 qHTS screen for inhibitors: Nrf2 A549 ARE-Fluc Confirmation Assay for Hit Validation | shares compounds with Nrf2 inh | A549 ARE-firefly luciferase reporter, luminescence | Potency, µM (top dose mostly 46.1 µM), for inactives: at the top dose activity change, negative = inhibition, actives largely listed as inhibitors | 1,400 tested, 74% active | AID 720524, 2013; further: potency means the concentration at half of the fitted maximal effect; on the % scale 0 is the no-effect control and ±100 the full control effect; nearly all actives have a fitted effect of over 65% in size
An asterisk follows results filed as active; ? = inconclusive; nt = not tested or not shown; [ ] = another dose, or the depositor's remark. An excerpt weighted towards active compounds, which were near 2.3% of everything screened. Unless noted, the call rests on the fitted dose curve; in most records, active means well fitted curve in the direction sought with a large enough effect; inconclusive means small, poorly fitted or top-dose-only effect, or another doubt; inactive means no such curve, though single readings can be large; an effect the other way counts as inactive or inconclusive.

SMILES | Giardia killer | Apoferritin bind | Nrf2 activator | IDH1 R132H inh | Nrf2 inh | A549 tox-1 | FLuc counter 3 | A549 tox-2 | ARE-Fluc inh
Fc1ccc(-c2noc3ncnc(Nc4ccc(F)cc4F)c23)cc1 | nt | -41% | 3% | 1% | nt | 5% | nt | nt | nt
COc1cc(C(=O)N/N=C/c2ccc(OC(=O)c3ccccc3Cl)c(OC)c2)ccc1O | 13 | -12% | 3% | 2% | 1.5µM* | -2% | 0.54µM* | 2% | 0.92µM*
O=C(Nc1cccc(S(=O)(=O)Nc2ccc(Cl)cc2)c1)c1ccc(Cl)nc1 | 0 | 2% | 0% | -7% | 3.3µM* | ? | -16% | -22% | 4.1µM*
Cc1ccc(S(=O)(=O)NCc2ccncc2)cc1C | 13 | -4% | -1% | -13% | 2.3µM* | -6% | -2% | -1% | 2.1µM*
Cc1ccc(C(=O)Nc2nc(-c3ccccn3)cs2)cc1S(=O)(=O)N1CCOCC1 | -13 | nt | 0% | 2% | 8.2µM* | ? | 11µM* | ? | 1.6µM*
CCCCCCCn1ccc(=N)cc1 | -29 | -10% | 0% | 0% | 2.9µM* | -19% | 2% | -13% | 6.5µM*
Cc1ccc(N2CC(C(=O)Nc3ccc(S(=O)(=O)N4CCCC4)cc3)CC2=O)cc1 (stereo unspecified) | -12 | -15% | 0% | 2% | ? | -9% | nt | nt | nt
Cc1ccccc1NC(=O)c1c(C)oc2ccc(O)c(CN3CCCC3)c12 | nt | -10% | 4% | -7% | 14% | 2% | nt | nt | nt
O=C(OCC#CCSc1nnc(-c2cccc3ccccc23)o1)c1sc2ccccc2c1Cl | nt | nt | nt | nt | 1% | 0% | nt | nt | nt
COc1cc(NC(=O)Nc2ccc3c(c2)OCO3)cc(OC)c1OC | 0 | 1% | 4% | 10% | 7% | -2% | nt | nt | nt
O=S(=O)(NCc1ccncc1)c1ccc(Br)s1 | 0 | -4% | 0% | 5% | 1.5µM* | -24% | -1% | -4% | 1.5µM*
CCc1ccc2[nH]c(=O)c(CN(Cc3cccs3)Cc3nnnn3Cc3ccccc3)cc2c1 | -20 | nt | nt | nt | ? | ? | nt | nt | nt
CCOC(=O)Cc1csc(NC(=O)c2cc3c(s2)CCCC3)n1 | -12 | ? | 3% | 5% | nt | -1% | nt | nt | nt
Fc1ccccc1CNc1ncnc2sccc12 | -6 | -20% | 3% | 9% | 4.1µM* | -22% | 1% | -5% | 5.2µM*
O=C1CCc2cc(S(=O)(=O)Nc3ccccc3-c3ccccc3)ccc2N1 | nt | nt | nt | nt | -8% | 1% | nt | nt | nt
CCCCCCCCCn1ccc(=N)cc1 | 0 | -13% | 4% | -1% | 3.3µM* | ? | 3% | -24% | 8.2µM*
Clc1cccc(Cl)c1C[n+]1cccc2ccccc21 | -17 | nt | -1% | 2% | 4.1µM* | -13% | 1% | 4% | ?
Cc1ccc(NS(=O)(=O)c2ccc3c(c2)CCC(=O)N3)cc1Cl | nt | nt | nt | nt | -3% | 17% | nt | nt | nt
CS(=O)(=O)N1CCc2cc(C(=O)Nc3ccc(C(F)(F)F)cc3)ccc21 | nt | 5% | 1% | 9% | ? | ? | nt | nt | nt
Cc1cc(NC(=O)CCS(=O)(=O)c2nc(-c3ccccc3)cc(C(F)(F)F)n2)no1 | -7 | -18% | -4% | 5% | nt | -2% | nt | nt | nt
CC(=O)N1c2ccc(S(=O)(=O)NCCc3ccc(Cl)cc3)cc2CC1C (stereo unspecified) | 32 | -19% | 2% | 1% | -3% | -7% | nt | nt | nt
O=C(COc1ccccc1Cl)NCCCNC(=O)c1cccnc1 | -4 | -3% | -3% | -8% | 3.7µM* | 2% | -1% | -21% | 9.2µM*
Cc1nc(CN(C)C(=O)c2cc(COc3ccc4ncccc4c3)on2)cs1 | 4 | -12% | 0% | 4% | 2.9µM* | -15% | -17% | -5% | -42%
Cc1ccccc1OCCn1c(C)nc2ccccc21 | 11 | -23% | -1% | -12% | 8.2µM* | 3% | -15% | 2% | ?
CC(=O)OCC(=O)[C@@]1(O)CC[C@H]2[C@@H]3C[C@H](C)C4=CC(=O)C=C[C@]4(C)[C@H]3[C@@H](O)C[C@@]21C | 5 | -11% | 1% | -9% | 0.052µM* | 1% | 4% | -7% | 0.052µM*
COc1cc(/C=N/NC(=O)c2ccncc2)ccc1OC(=O)c1ccccc1Cl | 23 | ? | 4% | 2% | ? | 0% | nt | nt | nt
Cc1oc(-c2ccc(Cl)cc2)nc1CN1CCCC(C(=O)N2CCN(C(=O)c3ccco3)CC2)C1 (stereo unspecified) | 0 | -11% | 1% | 8% | 3.3µM* | 17% | 0% | -15% | 6.5µM*
COC(=O)C/C=C\[C@@H](C)[C@@H](/C=N\O[C@@H](C)CN1CCCCc2nc(C)c(C)cc21)NS(=O)(=O)c1ccc(C)cc1 | nt | -6%[15.3 µM] | nt | nt | nt | nt | nt | nt | nt
C=CC[n+]1c(/C=C2\C=Cc3cc(C)ccc3N2CC)ccc2ccccc21 | -10 | ? | -1% | -16% | 4.6µM* | ? | -27% | 15µM* | 2.3µM*
